# In all, about 5,500 compounds went through this assay and about 2,000 (36%) were called active. Another 18% or so got no clear call; they are omitted. The list shows a part of the results. Values without a mark were called inactive. Rule as the data show it: active = normalized growth mostly below about 0.91 (no sharp cut-off); inconclusive = no clear call, values can overlap the other calls; inactive = mostly above about 0.92.
# Assay: chemical genetic growth profiling, strain panel (AID 1159580);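 also: tested at 20 µM; growth read once vehicle control cultures reached saturation at 30 °C; 1 = growth at the plate median or of vehicle wells; lower values mean less growth of the strain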
# Details: S. cerevisiae deletion strains, growth OD
structure (smiles),measurement,setting,value
CN(C)CCOc1ccc(/C(=C(/CCCl)c2ccccc2)c2ccccc2)cc1,normalized growth,"locus YAL021C, strain ccr4, stronger effect = lower value",0.0628 (active)
same,normalized growth,"locus YAL026C, strain drs2, stronger effect = lower value",0.0599 (active)
same,normalized growth,"locus YAL030W, strain snc1, stronger effect = lower value",0.0605 (active)
same,normalized growth,"locus YBL061C, strain skt5, stronger effect = lower value",0.0647 (active)
same,normalized growth,"locus YBR009C, strain hhf1, stronger effect = lower value",0.0629 (active)
same,normalized growth,"locus YBR023C, strain chs3, stronger effect = lower value",0.0684 (active)
same,normalized growth,"locus YBR171W, strain sec66, stronger effect = lower value",0.1 (active)
same,normalized growth,"locus YBR231C, strain swc5, stronger effect = lower value",0.0672 (active)
same,normalized growth,"locus YBR279W, strain paf1, stronger effect = lower value",0.0678 (active)
same,normalized growth,"locus YCL011C, strain gbp2, stronger effect = lower value",0.0647 (active)
same,normalized growth,"locus YCL016C, strain dcc1, stronger effect = lower value",0.0711 (active)
same,normalized growth,"locus YCL061C, strain MRC1, stronger effect = lower value",0.107 (active)
same,normalized growth,"locus YCL069W, strain vba3, stronger effect = lower value",0.071 (active)
same,normalized growth,"locus YCR088W, strain abp1, stronger effect = lower value",0.0709 (active)
same,normalized growth,"locus YDL005C, strain med2, stronger effect = lower value",0.0725 (active)
same,normalized growth,"locus YDL040C, strain nat1, stronger effect = lower value",0.0985 (active)
same,normalized growth,"locus YDR001C, strain nth1, stronger effect = lower value",0.0873 (active)
same,normalized growth,"locus YDR069C, strain doa4, stronger effect = lower value",0.0653 (active)
same,normalized growth,"locus YDR137W, strain rgp1, stronger effect = lower value",0.0958 (active)
same,normalized growth,"locus YDR159W, strain sac3, stronger effect = lower value",0.0868 (active)
same,normalized growth,"locus YDR195W, strain ref2",0.126 (active)
same,normalized growth,"locus YDR297W, strain sur2, stronger effect = lower value",0.0624 (active)
same,normalized growth,"locus YDR334W, strain swr1, stronger effect = lower value",0.0691 (active)
same,normalized growth,"locus YDR335W, strain msn5, stronger effect = lower value",0.0647 (active)
same,normalized growth,"locus YDR392W, strain spt3, stronger effect = lower value",0.0935 (active)
same,normalized growth,"locus YEL003W, strain gim4, stronger effect = lower value",0.0736 (active)
same,normalized growth,"locus YEL037C, strain rad23, stronger effect = lower value",0.0691 (active)
same,normalized growth,"locus YEL061C, strain CIN8 (second series), stronger effect = lower value",0.0848 (active)
same,normalized growth,"locus YER015W, strain faa2, stronger effect = lower value",0.0621 (active)
same,normalized growth,"locus YER016W, strain bim1, stronger effect = lower value",0.0811 (active)
same,normalized growth,"locus YER111C, strain swi4, stronger effect = lower value",0.0861 (active)
same,normalized growth,"locus YER155C, strain BEM2 (second series), stronger effect = lower value",0.107 (active)
same,normalized growth,"locus YFR010W, strain ubp6, stronger effect = lower value",0.069 (active)
same,normalized growth,"locus YGL167C, strain pmr1, stronger effect = lower value",0.0724 (active)
same,normalized growth,"locus YGL173C, strain kem1, stronger effect = lower value",0.0697 (active)
same,normalized growth,"locus YGL227W, strain vid30, stronger effect = lower value",0.0851 (active)
same,normalized growth,"locus YGL240W, strain doc1, stronger effect = lower value",0.0984 (active)
same,normalized growth,"locus YGL253W, strain hxk2, stronger effect = lower value",0.0578 (active)
same,normalized growth,"locus YHR013C, strain ard1, stronger effect = lower value",0.111 (active)
same,normalized growth,"locus YHR027C, strain rpn1, stronger effect = lower value",0.063 (active)
same,normalized growth,"locus YHR030C, strain SLT2, stronger effect = lower value",0.711 (active)
same,normalized growth,"locus YHR079C, strain IRE1, stronger effect = lower value",0.837 (active)
same,normalized growth,"locus YHR142W, strain chs7, stronger effect = lower value",0.0764 (active)
same,normalized growth,"locus YJL092W, strain hpr5, stronger effect = lower value",0.0832 (active)
same,normalized growth,"locus YJL095W, strain BCK1 (second series), stronger effect = lower value",0.0582 (active)
same,normalized growth,"locus YJL095W, strain BCK1, stronger effect = lower value",0.648 (active)
same,normalized growth,"locus YJL115W, strain asf1, stronger effect = lower value",0.118 (active)
same,normalized growth,"locus YJL129C, strain trk1, stronger effect = lower value",0.0917 (active)
same,normalized growth,"locus YJL154C, strain vps35, stronger effect = lower value",0.0755 (active)
same,normalized growth,"locus YJL164C, strain tpk1, stronger effect = lower value",0.0629 (active)
same,normalized growth,"locus YJL166W, strain qcr8, stronger effect = lower value",0.0637 (active)
same,normalized growth,"locus YJL187C, strain SWE1, stronger effect = lower value",0.0638 (active)
same,normalized growth,"locus YJR066W, strain TOR1, stronger effect = lower value",0.819 (active)
same,normalized growth,"locus YKL160W, strain elf1, stronger effect = lower value",0.079 (active)
same,normalized growth,"locus YKR026C, strain gcn3, stronger effect = lower value",0.106 (active)
same,normalized growth,"locus YKR091W, strain srl3, stronger effect = lower value",0.0783 (active)
same,normalized growth,"locus YLL001W, strain dnm1, stronger effect = lower value",0.0676 (active)
same,normalized growth,"locus YLL026W, stronger effect = lower value",0.0624 (active)
same,normalized growth,"locus YLL041C, strain sdh2, stronger effect = lower value",0.0691 (active)
same,normalized growth,"locus YLR027C, strain aat2, stronger effect = lower value",0.0598 (active)
same,normalized growth,"locus YLR113W, strain HOG1, stronger effect = lower value",0.791 (active)
same,normalized growth,"locus YLR221C, strain rsa3, stronger effect = lower value",0.0691 (active)
same,normalized growth,"locus YLR258W, strain gsy2, stronger effect = lower value",0.0661 (active)
same,normalized growth,"locus YLR262C, strain YPT6 (second series), stronger effect = lower value",0.0861 (active)
same,normalized growth,"locus YLR320W, strain mms22, stronger effect = lower value",0.0789 (active)
same,normalized growth,"locus YLR342W, strain FKS1, stronger effect = lower value",0.0712 (active)
same,normalized growth,"locus YLR357W, strain rsc2, stronger effect = lower value",0.148 (active)
same,normalized growth,"locus YLR370C, strain arc18, stronger effect = lower value",0.0617 (active)
same,normalized growth,"locus YLR384C, strain iki3, stronger effect = lower value",0.078 (active)
same,normalized growth,"locus YML120C, strain ndi1, stronger effect = lower value",0.0751 (active)
same,normalized growth,"locus YMR058W, strain fet3, stronger effect = lower value",0.064 (active)
same,normalized growth,"locus YMR125W, strain sto1, stronger effect = lower value",0.0872 (active)
same,normalized growth,"locus YMR129W, stronger effect = lower value",0.0788 (active)
same,normalized growth,"locus YMR205C, strain PFK2, stronger effect = lower value",0.0858 (active)
same,normalized growth,"locus YMR231W, strain pep5, stronger effect = lower value",0.0638 (active)
same,normalized growth,"locus YNL071W, strain lat1, stronger effect = lower value",0.0628 (active)
same,normalized growth,"locus YNL183C, strain NPR1, stronger effect = lower value",0.85
same,normalized growth,"locus YNL209W, strain ssb2, stronger effect = lower value",0.0599 (active)
same,normalized growth,"locus YNL248C, strain rpa49, stronger effect = lower value",0.166 (active)
same,normalized growth,"locus YNL322C, strain KRE1 (second series), stronger effect = lower value",0.433 (active)
same,normalized growth,"locus YNR049C, strain mso1, stronger effect = lower value",0.0725 (active)
same,normalized growth,"locus YOR001W, strain rrp6, stronger effect = lower value",0.0831 (active)
same,normalized growth,"locus YOR070C, strain gyp1, stronger effect = lower value",0.0593 (active)
same,normalized growth,"locus YOR080W, strain dia2, stronger effect = lower value",0.0814 (active)
same,normalized growth,"locus YOR083W, strain WHI5, stronger effect = lower value",0.0673 (active)
same,normalized growth,"locus YOR106W, strain vam3, stronger effect = lower value",0.117 (active)
same,normalized growth,"locus YOR231W, strain MKK1, stronger effect = lower value",0.791 (active)
same,normalized growth,"locus YOR265W, strain rbl2, stronger effect = lower value",0.0684 (active)
same,normalized growth,"locus YOR270C, strain vph1, stronger effect = lower value",0.0918 (active)
same,normalized growth,"locus YOR290C, strain snf2, stronger effect = lower value",0.0929 (active)
same,normalized growth,"locus YPL051W, strain arl3, stronger effect = lower value",0.0673 (active)
same,normalized growth,"locus YPL078C, strain atp4, stronger effect = lower value",0.0865 (active)
same,normalized growth,"locus YPL106C, strain sse1, stronger effect = lower value",0.1 (active)
same,normalized growth,"locus YPL240C, strain hsp82, stronger effect = lower value",0.0664 (active)
same,normalized growth,"locus YPL256C, strain CLN2, stronger effect = lower value",0.835
CN(CCOc1ccc(C[C@H](Nc2ccccc2C(=O)c2ccccc2)C(=O)O)cc1)c1ccccn1,normalized growth,"locus YAL013W, strain DEP1, stronger effect = lower value",0.992
same,normalized growth,"locus YAL040C, strain CLN3, stronger effect = lower value",1.09
same,normalized growth,"locus YCL061C, strain MRC1 (second series), stronger effect = lower value",0.999
same,normalized growth,"locus YDR363W, strain ESC2, stronger effect = lower value",0.994
same,normalized growth,"locus YER002W, strain NOP16, stronger effect = lower value",1
same,normalized growth,"locus YGR078C, strain PAC10, stronger effect = lower value",1.02
same,normalized growth,"locus YMR263W, strain SAP30, stronger effect = lower value",1
same,normalized growth,"locus YMR307W, strain GAS1, stronger effect = lower value",0.996
same,normalized growth,"locus YNL175C, strain NOP13, stronger effect = lower value",1
same,normalized growth,"locus YNL197C, strain WHI3, stronger effect = lower value",0.994
same,normalized growth,"locus YNL224C, strain SQS1, stronger effect = lower value",0.992
same,normalized growth,"locus YOR083W, strain WHI5 (second series), stronger effect = lower value",1.1
same,normalized growth,"locus YPL055C, strain LGE1, stronger effect = lower value",1
